In PMC12136788:
Numbering of substitutions follows the chain as printed. In all, about 24,000 sequences were measured (“enrichment r”: median about 0.99, highest 2% from about 3.7 on). What follows is part of a selection rich in the highest values, with near analogues and random picks from the rest.

T1: UNK ZnF1-3 (human, UniProt Q9C0B0 31-174)
T1 sequence: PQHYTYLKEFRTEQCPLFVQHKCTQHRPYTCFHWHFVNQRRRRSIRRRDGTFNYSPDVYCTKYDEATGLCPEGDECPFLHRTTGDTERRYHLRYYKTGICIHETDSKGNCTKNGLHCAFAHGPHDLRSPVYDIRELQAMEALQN

B1: chr12:48362563:48362564:+_ENSG00000134291_ENST00000256686|hu_mus|FALSE|FALSE (ssRNA)
RNA: GGGAGUUCUACAGUCCGACGAUCUCCGUCAAGCCCUUCGAUAGACCCUUGCGGGGGAAACUGUAAUCACUUUGUAUGGGGAAGGAAAAGAAACGCCAAAAACUUUCCAAAAAGCGGGGGUGGGGUGAGGCGGGAGGGGGAGGUCAACAGAGGAUUGAGCAUCA
B2: chr14:76904430:76904431:+_ENSMUSG00000022010_ENSMUST00000022587|mus_mus|mus_mus_mus_hu_True|68_68 (ssRNA)
RNA: GGGAGUUCUACAGUCCGACGAUCUGCAGCCAAAAACACCCUCGUGGAAAAAAAGAGGGAACACCAGCAGCCUGGUUUAAGCUAGAUAAAAUCUUCUGGCUUUCCGCAGCCCAGGGAGAAACAGAAAACGGCAGCCCUAAUUUACAACAGAGGAUUGAGCAUCA
B3: chr14:76904430:76904431:+_ENSMUSG00000022010_ENSMUST00000022587|mus_mus|mus_mus_mus_hu_True|88_98 (ssRNA)
RNA: GGGAGUUCUACAGUCCGACGAUCUGCAGCCAAAAACAGAGAGAGGGCGGGAGGGAGGGAACACCAGCAGCCUUGUAUAAGCUAGAUAAAAUCUUCUGGCUUUCCGCAGCCCAGGGAGAAACAGAAAACGGCAGCCCUAAUUUACAACAGAGGAUUGAGCAUCA
B4: chr14:76904430:76904431:+_ENSMUSG00000022010_ENSMUST00000022587|mus_mus|mus_mus_mus_hu_True|38_98 (ssRNA)
RNA: B3 RNA with C47A, G48A, G49A, G50A, G52A, G53A, G97A, U101G, C104U
B5: chr14:76904430:76904431:+_ENSMUSG00000022010_ENSMUST00000022587|mus_mus|mus_mus_mus_hu_True|48_88 (ssRNA)
RNA: B3 RNA with G38C, A39C, G40C, A41U, G42C, A43G, G44U, U91C, U93G, U94C
B6: chr14:76904430:76904431:+_ENSMUSG00000022010_ENSMUST00000022587|mus_mus|mus_mus_mus_hu_True|98_98 (ssRNA)
RNA: B3 RNA with C47A, G48A, G49A, G50A, G52A, G53A
B7: chr14:76904430:76904431:+_ENSMUSG00000022010_ENSMUST00000022587|mus_mus|mus_mus_mus_hu_True|48_98 (ssRNA)
RNA: B3 RNA with C47A, G48A, G49A, G50A, G52A, G53A, U91C, U93G, U94C
B8: chr14:76904430:76904431:+_ENSMUSG00000022010_ENSMUST00000022587|mus_mus|mus_mus_mus_hu_True|98_108 (ssRNA)
RNA: B3 RNA with A27U, C29G, C30A, C36A, C47A, G48A, G49A, G50A, G52A, G53A
B9: chr7:148083511:148083512:+_ENSMUSG00000025487_ENSMUST00000026560|mus_mus|FALSE|FALSE (ssRNA)
RNA: GGGAGUUCUACAGUCCGACGAUCCAAAUCCAGCACUCGCGGCUGCACCCACGUCAUGUGAACCCGCUUGUCCACCUCGUCUAUGCUGCCUCUCACCAGCCCCACCGAGAGUGCCUUCAUCACCAGCAACUCCACCUUGUUGACCAACAGAGGAUUGAGCAUCA
B10: 104840732_104840852_1265_3pUTR_ENSMUSG00000021710_ENSMUST00000109315|mouse|control|control (ssRNA)
RNA: GGGAGUUCUACAGUCCGACGAUCGACCACCUCAAUGGGAAAGUACUCCUUGAGGGACUCCUGGUCCACAGAGUACUUGAGCUCCUCUGUCUGGGUCAUGUAGUAAUGGAGGUCCCAUGCGUUGAUCUUCCCGUCGUAUGCAAACAACAGAGGAUUGAGCAUCA
B11: chr15:63447868:63447869:-_ENSG00000185088_ENST00000411926|hu_hu|FALSE|FALSE (ssRNA)
RNA: GGGAGUUCUACAGUCCGACGAUCCCCUUCUGUGAGUCUGGCCUUUCCUCCUGUAGGCUGGCACAACACUGUUGAACAACCUACACAAAGAACCACUGUCUGAGCAUGGCUGAAAACCGUGGUGAUCUUGUAGCAACCUGGACACAACAGAGGAUUGAGCAUCA
B12: chr3:148479741:148479742:-_ENSMUSG00000028184_ENSMUST00000106128|mus_mus|motif|central (ssRNA)
RNA: GGGAGUUCUACAGUCCGACGAUCACAAUGCAGGCCUACAGAAAAACAAAACAAAACAAAAACAAAAACCGGUAGGGCCCGGUUUACAGACUCAGUUCACCAACUGCCGCAAGGAACAUGGCCGGGAGGGAGGGUCUCUUGUUUCAACAGAGGAUUGAGCAUCA
B13: chr2:175006660:175006661:-_ENSG00000138430_ENST00000344357|hu_mus|motif|central (ssRNA)
RNA: GGGAGUUCUACAGUCCGACGAUCUAGAAUGGGCCCAAUCAUCUCCUCGUCCUUCAGCUGGAGCUCCUCGUGAAUUAUCUCGGUGUCUCGGAUGGGAUCUACACUUCCUUCAACAUGCGUGAUAUCAUCGUCUUCAAAAGCACGCAACAGAGGAUUGAGCAUCA
B14: chr17:56552419:56552420:-_ENSMUSG00000013236_ENSMUST00000086828|mus_mus|mus_mus_mus_hu_False|38_88 (ssRNA)
RNA: GGGAGUUCUACAGUCCGACGAUCAAAAAAUACACUAUUUAAAAAAAAAAGAAAAAAACGGGAUACAGUUACACUGAGAGUUUUAAAAGAAAGCUGGAAAAAAAAUGCAGCCCAGUGUCCCCAGGCUGCAGAGCGGGGAGGAGCCAACAGAGGAUUGAGCAUCA
B15: chr17:56552419:56552420:-_ENSMUSG00000013236_ENSMUST00000086828|mus_mus|mus_mus_mus_hu_False|1_38 (ssRNA)
RNA: B14 RNA with A48U, A49G, G50A, A53U, A54G, A55U, A56C, A138C, G139A, C143G
B16: chr17:56552419:56552420:-_ENSMUSG00000013236_ENSMUST00000086828|mus_mus|mus_mus_mus_hu_False|38_38 (ssRNA)
RNA: B14 RNA with A48U, A49G, G50A, A53U, A54G, A55U, A56C
B17: chr17:56552419:56552420:-_ENSMUSG00000013236_ENSMUST00000086828|mus_mus|mus_mus_mus_hu_False|38_98 (ssRNA)
RNA: B14 RNA with U38A, U39A, A48U, A49G, G50A, A53U, A54G, A55U, A56C
B18: 154963464_154963584_1656_3pUTR_ENSMUSG00000042751_ENSMUST00000043313|mouse|control|control (ssRNA)
RNA: GGGAGUUCUACAGUCCGACGAUCCUGGUUGGCAGAGAACCCACUCAAUGCUACUGGUCAGACACACAGCAUCAAGACCACGAUCAUCUGAAACCAGGGACUCAAAUUCUGAGAAACCCUACUCUUCCCAGACUUAUGUACCAGCAACAGAGGAUUGAGCAUCA
B19: chr8:145151508:145151509:+_ENSG00000179091_ENST00000318911|hu_hu|FALSE|FALSE (ssRNA)
RNA: GGGAGUUCUACAGUCCGACGAUCACCUUCCCGCAGUGACACCCCGGUGGGUGGCUCGCAGUAGCCCGUGAGCAGGGAGAAGACGUAGUCCUCACCACCAUGCCUAGCUCGCACGAUGUAGCUGAGGUCAGGGGGCAAUGCUCCCAACAGAGGAUUGAGCAUCA
B20: 35238635_35241177_7885_CDS_ENSMUSG00000029104_ENSMUST00000080036|mouse|control|control (ssRNA)
RNA: GGGAGUUCUACAGUCCGACGAUCCUGGCCCAGCUUGUAGCUCAUGUUGCCUGGCUCCCGCUCUGGGUUGAUCUGCAGCAGCAGCUUGUCAUGGCUGAUAAGAGCACCUGUAGUAGCUGGUAACAGAGAAGGGACAGGAUCCCACAACAGAGGAUUGAGCAUCA
B21: chr8:13020401:13020402:+_ENSMUSG00000031442_ENSMUST00000123811|mus_hu|FALSE|FALSE (ssRNA)
RNA: GGGAGUUCUACAGUCCGACGAUCUGAUUCCGCACCCUGGAGGUCUGGCCAGUGACGGCUACAAGCCGCUGGGAGGGUAGCGUGAGGGGAAUGCAGCCACGCCUGCCUCCACUGUGCUGGGGCUGGGAACCGUGAGGCUGUGAGCAACAGAGGAUUGAGCAUCA
B22: chr9:4385736:4385737:+_ENSMUSG00000041124_ENSMUST00000047173|mus_hu|FALSE|FALSE (ssRNA)
RNA: GGGAGUUCUACAGUCCGACGAUCAUAUUUUGGGUUGGAAAAUUCUUUACUGAGUGUGGGGGGGUGUUGAGGAGGUAUGCAUUGCACAGUAGCAACCUUUUCCCCACCCCAGUUUUGACAACCCAACAUGUCUCCAGACAUCACCAACAGAGGAUUGAGCAUCA

Target: T1, UNK ZnF1-3
Assay: nsRBNS (natural sequence RNA bind-n-seq); RBNS binding buffer (assumed for nsRBNS): 25 mM Tris pH 7.5, 150 mM KCl, 3 mM MgCl2, 0.01% Triton X-100, 500 ug/ml BSA, 20 U/ml SUPERase-In, 4 C; UNK is unkempt and MSI1 is Musashi-1; names of the RNAs are library labels; protein concentration not given here; high values mean tight binding

Question: B1 was tested. Which binding signal did it give?
Answer: 2.36 enrichment R

Question: B2 was tested. Which binding signal did it give?
Answer: 2.29 enrichment R

Question: How did the binding signal turn out when B3 was run?
Answer: 3.29 enrichment R

Question: B4 was tested. Which binding signal did it give?
Answer: 4.97 enrichment R

Question: How did the binding signal turn out when B5 was run?
Answer: 2.24 enrichment R

Question: Which binding signal does the source give for B6 here?
Answer: 4.46 enrichment R

Question: Which binding signal does the source give for B7 here?
Answer: 3.64 enrichment R

Question: Which binding signal does the source give for B8 here?
Answer: 3.93 enrichment R

Question: Which binding signal does the source give for B9 here?
Answer: 0.937 enrichment R

Question: B10 was tested. Which binding signal did it give?
Answer: 0.691 enrichment R

Question: B11 was tested. Which binding signal did it give?
Answer: 0.955 enrichment R

Question: For B12, which binding signal is on record?
Answer: 2.06 enrichment R

Question: How did the binding signal turn out when B13 was run?
Answer: 0.77 enrichment R

Question: B14 was tested. Which binding signal did it give?
Answer: 13.5 enrichment R

Question: B15 was tested. Which binding signal did it give?
Answer: 5.3 enrichment R

Question: How did the binding signal turn out when B16 was run?
Answer: 5.93 enrichment R

Question: B17 was tested. Which binding signal did it give?
Answer: 7.57 enrichment R

Question: B18 was tested. Which binding signal did it give?
Answer: 1.29 enrichment R

Question: For B19, which binding signal is on record?
Answer: 1.01 enrichment R

Question: For B20, which binding signal is on record?
Answer: 1.21 enrichment R

Question: B21 was tested. Which binding signal did it give?
Answer: 1.36 enrichment R

Question: Which binding signal does the source give for B22 here?
Answer: 0.462 enrichment R
